About 83,000 compounds went through this panel and 20% of them were active in at least one assay; those are over-represented in the sample as a whole.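 Single-concentration screen, 48 h exposure, 96-well plates. Endpoint: percent growth. Below 10 = active.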 A number with no mark means an inactive call. Calls of active or inactive are those of the source.
Assays:
Assay in all cases: NCI-60 one-dose screen, 48 h (100 = growth as untreated, 0 = no growth, -100 = all killed)
[1] = system: HT29 colon; settings: 10 µM unless noted
[2] = system: SNB-19 CNS; settings: 10 µM unless noted
[3] = system: U251 CNS; settings: 10 µM unless noted
[4] = system: PC-3 prostate; settings: 10 µM unless noted
[5] = system: SK-MEL-5 melanoma; settings: 10 µM unless noted
[6] = system: UACC-62 melanoma; settings: 10 µM unless noted
[7] = system: LOX IMVI melanoma; settings: 10 µM unless noted
[8] = system: SK-MEL-28 melanoma; settings: 10 µM
[9] = system: SK-MEL-2 melanoma; settings: 10 µM unless noted
[10] = system: SNB-75 CNS; settings: 10 µM unless noted

| SMILES | growth [1] | growth [2] | growth [3] | growth [4] | growth [5] | growth [6] | growth [7] | growth [8] | growth [9] | growth [10] [%] |
| --- | --- | --- | --- | --- | --- | --- | --- | --- | --- | --- |
| CC/C(=C(\CC)c1ccc(OCC[N+](C)(C)C)cc1)c1ccc(OC)cc1 | 39.5% | 27.1% | 21.6% | 41.6% | 44.1% | 42.2% | 73.2% | 76.7% | 98.8% |  |
| O=C(/C=C/c1ccccn1)c1ccc(OCc2nnc(-c3ccc(Cl)cc3)o2)cc1 | -62.5% (active) | 52.3% |  | 58.9% |  | 49.3% | -92.1% (active) | 53.8% | 98.6% | 50.8 |
| CC(=O)SC1CC(=O)C=C2CCC3C4CCC(=O)OC4(C)CCC3C21C (stereo not drawn) | 101% |  | 99.4% | 94% |  |  | 97.8% | 120% | 106% | 84.2 |
| O=C(CCN1C(=O)c2ccccc2C1=O)Nc1ccc(Cl)cc1 | 44.4% | 90.3% | 62.2% | 71.7% | 81% | 87.4% | 60.2% | 117% | 98.7% |  |
| COc1ccc(-c2nnc(COc3ccc(C(=O)/C=C/c4ccco4)cc3)o2)cc1 | 20.3% | 78.1% |  | 86.2% |  | 85.9% | -30.5% (active) | 90.9% | 132% | 60.1 |
| Cc1cc2c(c(C)c1Cl)C(=O)/C(=C/c1ccco1)O2 | 98.3% | 95.2% | 96.2% | 98.5% | 69.9% | 88.7% | 93% | 107% | 102% |  |
| COc1ccc(C(O)(CCC(C)C)C(CN2CCOCC2)c2ccc(Cl)cc2)cc1 (stereo not drawn) | 9% (active) | 83.6% | 66.1% | 53.8% | 65.5% | 60.9% | 52.2% | 54.1% | 2.58% (active) |  |
| CCOC(=O)CSc1c(-c2ccccc2)c2cc(Cl)ccc2[nH]c1=O | 105% | 108% |  | 91.9% |  | 92.6% | 84% | 109% | 114% | 94.1 |
| COC(=O)c1c2c(c(C)[n+]([O-])c1C)C(=O)C(NCc1ccc(Br)cc1)=CC2=O | 9.96% (active) | 19% | 9.45% (active) | 27.6% | -93.1% (active) | -16.2% (active) | 16.9% | 65.3% | 47.1% |  |
| CC(C)[C@H](NC(=O)Cn1cc(C(=O)O)nn1)C(=O)O |  | 105% | 100% | 94.1% | 98.6% | 103% | 104% | 111% | 127% |  |
| CN1C(=O)N(C)C2Nn3c(s/c(=C\c4ccc(Cl)cc4Cl)c3=O)=NC21 (stereo not drawn) | 37% | 64% | 61.4% | 38.9% |  | 47.1% | 58.3% | 62.1% | 89.2% |  |
| O=C(CN1C=NC2C(N3CCOCC3)=NC=NC21)c1ccc(Br)cc1 (stereo not drawn) | 107% | 97.2% | 99.8% | 95.5% |  | 93.1% | 97.3% | 111% | 94.4% |  |
| CCN1C(=O)N(c2ccccc2)C2Nn3c(s/c(=C4\C(=O)N(C(C)C)c5ccccc54)c3=O)=NC21 (stereo not drawn) | 105% | 96% | 104% | 106% |  | 97.5% | 100% | 118% | 102% |  |
| NC(=O)CSc1nc(-c2ccc(F)cc2)cc(-c2ccco2)n1 |  | 106% | 99.2% | 89.1% | 103% | 95.4% | 96.4% | 115% | 101% | 99.2 |
| C=CCN1C(=O)/C(=c2\sc3n(c2=O)NC2C(N=3)N(CC)C(=O)N2CC)c2ccccc21 (stereo not drawn) | 19.9% | 44.5% | 45.8% | 30.5% |  | 35.5% | 47.7% | 59.9% | 65.9% |  |
| c1ccc2c(c1)oc1cc3sccc3nc12 | 106% | 98.3% | 92% | 93.4% |  | 94.2% | 96.8% | 109% | 95.3% |  |
| COc1ccc(-c2nsc3c2NC(=O)CC3c2ccc3c(c2)OCCO3)cc1 (stereo not drawn) | -0.622% (active) | 56.8% | 24.3% | 23.6% |  | 32.2% | 44.3% | 43.1% | 57.5% |  |
| COc1ccc(/C=c2\sc3n(c2=O)NC2C(N=3)N(C)C(=O)N2C)cc1 (stereo not drawn) | 103% | 94.1% | 101% | 95.6% |  | 89.1% | 92.8% | 104% | 103% |  |
| Cc1c(-c2csc(-n3nc(C(F)(F)F)cc3C(F)(F)F)n2)no[n+]1[O-] | 99.2% | 94.1% | 104% | 98.6% |  | 89.5% | 99% | 102% | 99.4% |  |
| COc1ccc2[nH]c(O)c(N=NC(=O)c3oc4ccccc4c3C)c2c1 | 27.3% | 42.7% | 2.05% (active) | 21.8% |  | 34.3% | 16.3% | 15.8% | 70.9% |  |
| O=C(N=Nc1c(O)[nH]c2ccccc12)c1oc2ccccc2c1CN1CCN(c2ccccc2)CC1 | 15.8% | 18.6% | -22.2% (active) | -22.2% (active) |  | 4.02% (active) | 2.72% (active) | -31.8% (active) | 72.9% |  |
| C=C[C@@H]1CCC/C=C/[C@@H]2C[C@H](O)C[C@H]2[C@H](O)/C=C/C(=O)O1 |  | 33.4% | 25.3% | 30.3% | -90.1% (active) | 22.1% | -63.6% (active) | 6.18% (active) | -1.5% (active) | 33.8 |
| CC1=NCC2NC(=O)NC(C)=C12 (stereo not drawn) | 108% | 98.9% | 103% | 93.9% |  | 95.2% | 101% | 114% | 101% |  |
| CCN1C(=O)N(CC)C2C1NN=c1s/c(=C3\C(=O)N(CC(C)(C)C)c4ccccc43)c(=O)n12 (stereo not drawn) | 6.57% (active) | 33.1% | 21% | 20.8% |  | 36.1% | 38.7% | 64% | 53.6% |  |

| SMILES | growth [1] | growth [2] | growth [3] | growth [4] | growth [5] | growth [6] | growth [7] | growth [8] | growth [9] | growth [10] [%] |
| --- | --- | --- | --- | --- | --- | --- | --- | --- | --- | --- |
| CC[C@@H](C)[C@H](NC(=O)Cn1cc(CNC(=O)[C@@H](NC(=O)OCc2ccccc2)C(C)C)nn1)C(=O)O |  | 106% | 104% | 97.2% | 102% | 100% | 99.7% | 113% | 110% | 101 |
| CC[C@H](C)[C@@H](C(=O)OC)n1cc(CNC(=O)[C@@H](Cc2ccccc2)NC(=O)OCc2ccccc2)nn1 |  | 93.2% | 91.5% | 100% | 103% | 94.6% | 99.5% | 110% | 105% |  |
| O=C(COc1cc(O)c2c(=O)cc(-c3ccccc3)oc2c1)Nc1ccccc1C(F)(F)F | 70.6% | 45.2% | 4.09% (active) | 64.6% |  | 77.5% | 52% | 79.1% | 92% |  |
| O=C1N=c2ccccc2=C1c1sc(=Nc2ccccc2)n(Nc2ccccc2)c1O | 112% | 101% | 97.5% | 97.3% |  | 92.1% | 100% | 112% | 103% |  |
| CCCSC1=NC2C(N(CC)C(=O)N2CC)N1/N=C/C=C/c1ccccc1[N+](=O)[O-] (stereo not drawn) | 9.1% (active) | 29.6% | 21.7% | 24.9% |  | 36.6% | 37.7% | 63.5% | 48.6% |  |
| CCCCCCCCCCOC(=O)c1ccccc1C(=O)OCCCC | 105% |  | 101% | 90.4% |  |  | 102% | 119% | 111% |  |
| CCN1C(=O)N(c2ccccc2)C2NN=c3s/c(=C4\C(=O)N(C(C)C)c5ccccc54)c(=O)n3C21 (stereo not drawn) | 9.74% (active) | 35.7% | 25.9% | 25.7% |  | 37.6% | 31.4% | 62.8% | 48.8% |  |
| NC(CCc1nc2ccccc2c(=O)[nH]1)C(=O)O (stereo not drawn) | 104% | 98.3% | 96.6% | 102% |  | 100% | 102% | 110% | 102% |  |
| CN1C(=O)N(C)C2(c3ccccc3)n3c(s/c(=C\c4ccccc4)c3=O)=NNC12c1ccccc1 (stereo not drawn) | 95.5% | 98% | 96.4% | 74.2% |  | 81.2% | 86.2% | 101% | 99.7% |  |
| COc1cc(/C=C/C(=O)N2c3ccccc3CC2C)c(OC)c2c1OCO2 (stereo not drawn) | 83.8% | 96.2% | 87.6% | 68.7% |  | 84.5% | 94.3% | 90.7% | 98.6% |  |
| O=C(CN1C=NC2C(N3CCOCC3)=NC=NC21)c1cccc2ccccc12 (stereo not drawn) | 111% | 96.7% | 101% | 85.2% |  | 85.5% | 91.9% | 109% | 99% |  |
| Nc1ccc(C2c3ccccc3Oc3ccccc32)cc1 | 99.3% | 105% | 93.3% | 90% |  | 94.8% | 90.8% | 114% | 110% |  |
| Cn1nc(C(F)(F)F)c(-c2ccc(Cl)c(C(F)(F)F)c2)c1-c1ccc(OCc2ccc(Cl)cc2)cc1O | 20.4% | 19.2% | 0.822% (active) | 3.78% (active) |  | 19.7% | 5.24% (active) | 31.2% | 1.95% (active) |  |
| CN1C(=O)N(C)C2C1NN=c1s/c(=C\c3c[nH]c4ccccc34)c(=O)n12 (stereo not drawn) | 11.3% | 27.3% | 14.5% | 23.4% |  | 38.3% | 22.3% | 69.4% | 52.5% |  |
| COc1cc(/C=C2\Oc3cc(OCCCN4CCCC4)ccc3C2=O)cc(OC)c1 | -42.4% (active) | 64.7% | 18.3% | 39.3% |  | 71.1% | -78% (active) | 73.5% | 108% |  |
| CN1C(=O)N(C)C2C1NN=c1s/c(=C\c3ccc([N+](=O)[O-])cc3)c(=O)n12 (stereo not drawn) | 25.9% | 54% | 69.8% | 45.8% |  | 39.4% | 51.3% | 76.9% | 64.6% |  |
| CC1=CCC(OC(=O)C(C)(C)CCC(O)(C(=O)OC2(C(C)C)CCC3(C)OC3C2)C(C)C)(C(C)C)CC1 (stereo not drawn) | -70.2% (active) | -97.2% (active) | -98.8% (active) |  |  | -94.2% (active) | -90.5% (active) | -96.9% (active) | -91.6% (active) |  |
| Cc1ccc(Cn2c(N3CCC(C(=O)NCc4cccs4)CC3)nc3ccccc32)cc1 | 48.6% | 112% | 73.9% | 39.8% | 92% | 101% |  | 98.1% | 101% |  |
| CCCC(c1nnnn1C1CCCCC1)N1CCN(C(=O)c2ccco2)CC1 (stereo not drawn) | 27.2% | 84.5% | 50.2% | 54.2% | 47.1% | 55.7% |  | 65.6% | 65.1% |  |
| S=C1NC2(c3ccccc3)CCC(=S)N2c2ccccc21 (stereo not drawn) | 105% | 97.6% | 95% | 96.7% |  | 92% | 99.7% | 114% | 97.1% |  |
| CCCN1C(=O)N(CCC)C2C1NN=c1s/c(=C3\C(=O)N(C(C)C)c4ccccc43)c(=O)n12 (stereo not drawn) | 18.8% | 47.9% | 48.4% | 35.8% |  | 31.5% | 41.1% | 60.7% | 49.4% |  |
| O=C(Nc1ncc(Cc2cccc(C(F)(F)F)c2)s1)C1COc2ccccc2O1 (stereo not drawn) | 84.9% | 89.9% | 83.8% |  | 89.8% | 65.3% | 94.8% | 87.5% | 88% |  |
| CC(C)Cn1c2c(c(=S)[nH]c1=O)CCC2 | 111% | 97.6% | 102% | 104% |  | 96.1% | 101% | 118% | 98.2% |  |
| CN1C(=O)N(C)C2C1NN=c1s/c(=C\c3ccc(Cl)cc3Cl)c(=O)n12 (stereo not drawn) | 15% | 26.5% | 27.5% | 20% |  | 30% | 19.7% | 58.7% | 57% |  |

Source: PubChem BioAssay (NCI)
